Assay outcomes as filed in PubChem BioAssay.
Glyco luc inh – N-linked glycosylation inhibition. D54 ERlucT glycosylation luciferase reporter, 24 h; percent of 100 nM tunicamycin response. reporter increase, % at 12.5 µM. hit rate 0.23% among 360,000;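 active = mean luciferase reporter signal, scaled so untreated is 0 and the glycosylation-blocking control 100, at or above a set limit in every replicate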;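 note: luciferase carries N-glycosylation sites so blocking glycosylation raises the light; 0% = median of neutral control wells and 100% = median of 100 nM tunicamycin wells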
Rtt109 HAT inh – C. albicans Rtt109 histone acetyltransferase inhibition | Q5AAJ8 | purified Rtt109/Vps75, ThioGlo CoA-SH fluorescence, 4 h | inhibition, % at 34.9 µM | hit rate 0.16% among 330,000 | AID 540336;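 active = inhibition of at least 50% in every replicate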
Target sequence (Q5AAJ8 whole entry, looked up): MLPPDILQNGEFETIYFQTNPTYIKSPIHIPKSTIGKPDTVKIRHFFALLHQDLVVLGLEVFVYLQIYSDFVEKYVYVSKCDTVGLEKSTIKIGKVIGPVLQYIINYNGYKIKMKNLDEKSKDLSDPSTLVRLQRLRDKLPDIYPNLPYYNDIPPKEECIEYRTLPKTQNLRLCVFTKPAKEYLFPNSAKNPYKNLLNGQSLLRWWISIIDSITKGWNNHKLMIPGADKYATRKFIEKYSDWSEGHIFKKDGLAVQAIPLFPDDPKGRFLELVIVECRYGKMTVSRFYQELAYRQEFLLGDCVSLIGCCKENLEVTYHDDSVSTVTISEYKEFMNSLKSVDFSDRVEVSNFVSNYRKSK
DENV2 CPE – inhibitors of DENV2 cytopathic effect. AID 651640. CPE inhibition, % at 9.99 µM. hit rate 1.7% among 350,000. DENV2-infected cells, cytopathic effect rescue, plate reader; in the data active = CPE inhibition above about 20%, passing the limit was not always enough; tested in BHK-21 cells;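 note: 0% = median of neutral control wells and 100% = median of positive control wells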
PglD inh – PglD (C. jejuni) enzyme inhibition | purified PglD enzyme, DTNB colorimetric CoA detection | inhibition, % at 12.5 µM | hit rate 0.098% among 360,000; in the data active = inhibition above about 16%, passing the limit was not always enough
* hit, by the source's call; ? = inconclusive; · = not tested or not shown; + = active, no number; ! = not active in a repeat. This is one part of a sample in which hits are shown more often than they occur.

SMILES | Glyco luc inh | Rtt109 HAT inh | DENV2 CPE | PglD inh
C[C@@H]1CN([C@H](C)CO)C(=O)Cc2cc(NS(=O)(=O)c3ccccc3)ccc2O[C@@H]1CN(C)Cc1ccc(C(=O)O)cc1 | · | · | 7 | ·
C/C=C\C(=O)Nc1cccc(C2=NOC3(C2)C[C@@H](C(N)=O)N(C(=O)c2ccc(Cl)cc2)C3)c1 (some centres undefined) | 3 | 10 | -7 | -2
COCC(=O)N[C@@H]1C=C[C@@H](CC(=O)NCc2ccccc2OC)O[C@@H]1CO | · | · | -3 | -1
C[C@@H]1CN([C@@H](C)CO)C(=O)c2cc(NS(=O)(=O)c3cn(C)cn3)ccc2O[C@H]1CN(C)C(=O)NC1CCCCC1 | · | · | 45* | 0
CCC(=O)Nc1cccc(NC(=O)c2cc3ccccc3o2)c1 | -1 | -1 | · | -1
COc1ccc(NC(=O)Nc2ccc3c(c2)CC(=O)N([C@H](C)CO)C[C@@H](C)[C@@H](CN(C)S(=O)(=O)c2ccc(OC)cc2)O3)cc1 | · | · | 40* | 2
Cc1ccc(S(=O)(=O)CCC(=O)c2cccc([N+](=O)[O-])c2)cc1 | 1 | + | 6 | 7
Cc1ccc(CNC(=O)CSc2ccc(-c3cccs3)nn2)cc1 | -1 | -4 | 20* | -3
COc1ccc(CN(C)C[C@H]2Oc3ccc(NC(=O)Cc4ccccc4)cc3CC(=O)N([C@@H](C)CO)C[C@H]2C)cc1 | · | · | -7 | 2
CC1C(=O)N(Cc2cn(CC3CCCCC3)nn2)CCS(=O)(=O)N1Cc1ccc(-c2ccc(Cl)cc2)cc1 (centres undefined) | -5 | · | · | 3
CC(=O)Nc1cccc(-c2ccnc3c2CC(C)(C(=O)NCCC(F)(F)F)O3)c1 (centres undefined) | 25* | · | -11 | -3
Cc1ccc(S(=O)(=O)Nc2ccc3c(c2)CC(=O)N([C@H](C)CO)C[C@H](C)[C@@H](CN(C)S(=O)(=O)c2ccc(C)cc2)O3)cc1 | · | · | 67* | 2
COc1ccc(NC(=O)N[C@H]2CC[C@@H](CCNC(=O)Cc3ccncc3)O[C@H]2CO)cc1 | · | · | -3 | -2
COC(=O)[C@@]12C[C@@H](CC(=O)NCCCN3CCCC3=O)C(=O)N(Cc3ccco3)C1=CCC(C)(C)C2 | · | · | -10 | ·
C[C@H](CO)N1C[C@H](C)[C@H](CN(C)C(=O)Cc2ccccc2)Oc2ncc(-c3ccccc3)cc2C1=O | · | · | -4 | -5
COc1ccc(-c2c(-c3cc(OC)c(OC)c(OC)c3)noc2C)cn1 | 30* | 2 | · | 1
COc1ccc(CN(C)C[C@@H]2OCCCC[C@H](C)Oc3ccc(NC(=O)Cc4ccccc4)cc3C(=O)N([C@@H](C)CO)C[C@H]2C)cc1 | · | · | 27* | -1
Cc1ccc(C(=O)c2c3ccc([N+](=O)[O-])cc3[n+]([O-])n2CCCN)cc1 | -7 | 2 | 21* | 4
CCNC(=O)C[C@H]1CC[C@H]2[C@@H](COC[C@H](O)CN2C(=O)c2cccnc2)O1 | · | · | 94* | -2
COc1ccc(NC(=O)Nc2cccc3c2O[C@H](CN(C)C)[C@H](C)CN([C@@H](C)CO)C3=O)cc1 | · | · | -1 | 7
Cc1ccc(S(=O)(=O)N(C)C[C@@H]2OCCCC[C@H](C)Oc3ccc(NS(=O)(=O)c4c(C)noc4C)cc3C(=O)N([C@@H](C)CO)C[C@@H]2C)cc1 | · | · | 81* | -4
O=C(N[C@@H]1CC[C@@H](CC(=O)N2CCCCC2)O[C@@H]1CO)c1ccc2c(c1)OCO2 | · | · | -1 | 0
Cc1ccccc1S(=O)(=O)N1CC[C@@H]2[C@H](CO)Nc3ccc(-c4ccc(C#N)cc4)cc3[C@@H]21 | · | · | 25* | 4
Cc1noc(C)c1S(=O)(=O)Nc1ccc2c(c1)C(=O)N([C@H](C)CO)C[C@@H](C)[C@@H](CN(C)S(=O)(=O)c1ccccc1)OCCCC[C@H](C)O2 | · | · | -7 | 0
CCCNC(=O)N1CC2(CCN(S(=O)(=O)CC)CC2)c2c([nH]c3cc(OC)ccc23)[C@H]1CO | · | · | -4 | ·
SMILES | Glyco luc inh | Rtt109 HAT inh | DENV2 CPE | PglD inh
Cc1cccn2c(=O)c3cc(C(=O)NC4CCCC4)c(=N)n(CCc4ccccc4)c3nc12 | 30* | -1 | 0 | 0
COc1ccc(N/C=C/C(=O)c2ccc(OC)c(OC)c2)cc1 | 3 | -6 | 4 | -5
CCCc1c(C(=O)Nc2cc(C(C)(C)C)on2)cnn1-c1ccccc1 | -2 | 4 | 29* | ·
CC(C)C#Cc1ccc([C@H]2[C@H](CO)N3CCCCN(CC4CC4)C[C@@H]23)cc1 | · | · | 26* | -1
CN1[C@@H]2Cn3c(ccc(-c4cccc(F)c4)c3=O)[C@H]1[C@@H](C(=O)Nc1nccs1)[C@@H]2CO | · | · | -1 | 1
C[C@@H]1CN([C@H](C)CO)C(=O)c2cc(C#Cc3ccccc3F)cnc2O[C@H]1CN(C)C(=O)C1CC1 | · | · | -6 | 2
C[C@H]1CCCCO[C@H](CN(C)C(=O)Cc2ccccc2)[C@@H](C)CN([C@@H](C)CO)C(=O)c2cc(NC(=O)NC3CCCCC3)ccc2O1 | · | · | 25* | 1
CCCCn1c(N)c(N(CCC(C)C)C(=O)C2CC(=O)N(c3ccc4c(c3)OCCO4)C2)c(=O)[nH]c1=O (centres undefined) | 1 | 9 | -9 | 2
CO[C@@H]1CN(C)C(=O)c2cc(NC(=O)NC(C)C)ccc2OC[C@H](C)N(C)C[C@H]1C | · | · | 6 | 6
N#CC(=Cc1ccccn1)c1nc(-c2ccc(Cl)cc2)cs1 | 42* | · | -7 | 1
CC(C)NC(=O)[C@@]1(C)c2ccccc2C(=O)N(Cc2ccc(OC(F)(F)F)cc2)[C@H]1c1ccc(CO)cc1 | · | · | -11 | 3
COc1ccc(NC2c3ccccc3C(=O)N2Cc2ccco2)cc1OC (centres undefined) | -1 | 4 | -1 | -3
N#Cc1c(Nc2ccccc2Cl)s[nH]c1=O | 3 | 109* | -5 | ·
N#Cc1cccc(-c2ccc(C3[C@H]4CNC[C@@H]3N4C(=O)Nc3ccc(F)cc3)cc2)c1 (some centres undefined) | · | · | 23*! | ·
CO[C@@H]1CN(C)C(=O)c2ccc(NS(C)(=O)=O)cc2OC[C@@H](C)N(CC2CCOCC2)C[C@H]1C | · | · | 7 | 0
COCC(=O)N(C)C[C@@H]1Oc2ncc(-c3ccccc3OC)cc2C(=O)N([C@H](C)CO)C[C@H]1C | · | · | ? | 3
Cc1ccc(-n2nc3c(=O)n(CC(=O)NCc4cccs4)nc(C)c3c2C)cc1 | 0 | -5 | 54* | -4
O=C(C1CCCC1)N1CCCCN2[C@H](C1)[C@H](c1ccc(-c3ccncc3)cc1)[C@@H]2CO | · | · | 4 | -41
CCOc1ccc(-n2c(C)c(C(C)=O)c3cc(OCC(N)=O)ccc32)cc1 | 1 | -1 | 32* | ·
CC[C@H](C)C(=O)O[C@H]1CCC=C2C=C[C@H](C)[C@H](CC[C@@H]3C[C@@H](O)CC(=O)O3)[C@H]21 | 54* | 8 | ? | -7
